Assay results as given in PubChem BioAssay (NCATS).
Results filed as inconclusive are left out. Active and inactive are the calls of the source. Calls follow the shape of the dose curve; as a rule, active = well fitted activation curve with a large enough effect; inconclusive = small, poorly fitted or top-dose-only effect; inactive = no such curve, though single readings can be large or run the other way.

biological target: Rap guanine nucleotide exchange factor 3 (Homo sapiens) (UniProt O95398); assay: Confirmatory qHTS for agonist of cAMP-regulated guanine nucleotide exchange factor 3 (EPAC1) (AID 1645881); details: EPAC1 Rap1B BODIPY-GDP exchange fluorescence; series mostly up to 154 µM;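 also: EPAC1 catalysed release of BODIPY-GDP from Rap1B seen as fluorescence loss; nearly all actives have a fitted effect of over 75% in size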
Sequence (O95398 whole entry, looked up): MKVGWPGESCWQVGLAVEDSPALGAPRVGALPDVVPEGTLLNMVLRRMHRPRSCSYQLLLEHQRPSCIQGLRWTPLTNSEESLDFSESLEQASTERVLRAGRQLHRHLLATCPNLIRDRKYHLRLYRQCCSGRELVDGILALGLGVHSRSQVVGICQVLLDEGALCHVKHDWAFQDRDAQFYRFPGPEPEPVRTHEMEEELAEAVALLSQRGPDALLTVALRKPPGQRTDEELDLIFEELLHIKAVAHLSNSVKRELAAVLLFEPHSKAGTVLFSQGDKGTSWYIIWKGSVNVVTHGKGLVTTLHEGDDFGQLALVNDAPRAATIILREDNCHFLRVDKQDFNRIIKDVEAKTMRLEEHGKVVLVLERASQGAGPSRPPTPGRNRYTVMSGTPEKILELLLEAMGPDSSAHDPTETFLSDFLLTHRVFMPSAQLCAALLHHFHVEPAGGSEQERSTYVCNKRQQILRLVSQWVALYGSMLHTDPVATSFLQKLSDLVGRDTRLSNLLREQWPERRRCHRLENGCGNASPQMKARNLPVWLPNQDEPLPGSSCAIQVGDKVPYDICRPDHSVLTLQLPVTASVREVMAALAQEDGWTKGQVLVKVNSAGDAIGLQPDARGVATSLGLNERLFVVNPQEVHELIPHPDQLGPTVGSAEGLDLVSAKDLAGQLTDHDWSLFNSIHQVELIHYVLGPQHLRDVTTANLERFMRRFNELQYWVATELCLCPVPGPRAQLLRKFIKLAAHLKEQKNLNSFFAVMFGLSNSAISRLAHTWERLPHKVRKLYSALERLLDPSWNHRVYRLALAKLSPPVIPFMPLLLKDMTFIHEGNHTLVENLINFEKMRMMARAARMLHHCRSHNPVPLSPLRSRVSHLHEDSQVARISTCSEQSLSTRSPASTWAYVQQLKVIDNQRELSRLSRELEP

Potency, inactive:
COc1ccccc1[C@@]1(C)ON(c2ccccc2C(F)(F)F)C1=O, O=C1C(O)=C(O)C(=O)c2ccccc21, Cc1ccccc1C(=O)Nc1ccccc1N1CCCCC1, CCCCOC(=O)CCn1c(=S)oc2ccccc21, CCOC(=O)C1=C(C)N=c2s/c(=C/c3ccc(OCC(=O)O)cc3)c(=O)n2C1c1ccc(F)cc1 (centres undefined), FC(F)(F)C1=Nc2cccc3cccc(c23)N1, COc1cccc(COC(=O)CSCC(=O)Nc2cccc(C)c2)c1OC, CCN1CCN(c2ccc(S(=O)(=O)N3CCCCC3)cc2NC(=O)c2ccc([N+](=O)[O-])s2)CC1, COc1ccc(-c2nc(C)ncc2-c2ccc(Cl)cc2)c(O)c1, Cc1ccc(S(=O)(=O)/N=C2\C=C(NS(=O)(=O)c3ccccc3)C(=O)c3ccccc32)c(C)c1, COc1cc(NC(=O)c2ccccc2NS(=O)(=O)c2ccc(Cl)s2)cc(OC)c1, Cc1ccc(S(=O)(=O)N2CCN(c3ncnc4sccc34)CC2)cc1C, C/C(=N/NS(=O)(=O)c1ccc(C(C)(C)C)cc1)c1ccc2c(c1)OCO2, O=C(Cc1c(Sc2ccccc2)c2ccccc2n1Cc1ccccc1)NCCO, CN(CC(=O)Nc1ccc(F)cc1)C(=O)c1cc(-c2ccco2)nc2ccccc12, C[n+]1cccc2c(Br)ccc([O-])c21, Cc1cc(Cl)ccc1Oc1ccccc1C(=O)CC#N, C#Cc1ccc([C@@H]2C=C(C(=O)NCc3ccccc3)O[C@H](OCC)[C@H]2CCCO)cc1, COc1ccc(C)cc1NC(=O)c1ccc2c(SCC(=O)O)c3c(nc2c1)CCCC3, Cc1ccc(-c2ccc(CN3C(C(C)C)C(=O)N(Cc4cn(CCC5OCCO5)nn4)CCS3(=O)=O)cc2)c(C)c1 (centres undefined), Cc1nc2c(OCc3ccc(C(F)(F)F)cc3)cccn2c1N(C)Cc1cccs1, CCCCC1CC2=C(C(=O)OC(C)(C)O2)C(c2ccc(Cl)cc2)O1 (centres undefined), Cc1ccc(/C=N/Nc2cc(C)nc(NCc3ccccc3)n2)cc1, COc1cc(/C=N/NS(=O)(=O)c2ccc3ccccc3c2)ccc1OCc1ccc(C(=O)O)cc1, CCCCn1c(N)c(N(CCOC)C(=O)c2ccc(-c3ccc(C(C)=O)cc3)o2)c(=O)[nH]c1=O, COc1ccc(-c2cc(N)n(S(=O)(=O)c3c(F)c(F)c(F)c(F)c3F)n2)cc1OC, COc1ccc(-c2sc3ccc(OC)cc3c2C#CCCO)cc1, CCCN(CC(=O)Nc1ccccc1C)C(=O)C1CCN(c2ncnc3sc(C)c(C)c23)CC1, COc1ccc(-c2nn3c(-c4cccc(C)c4)nnc3s2)cc1OC, Clc1cccc(-c2nc3ccc(Cl)cn3c2Cc2ccsc2)c1, CCOC(=O)CC1C(=O)NCCN1C(=O)c1cccc(C(F)(F)F)c1 (centres undefined), Cc1cc(C)c(Cn2cnc3ccccc32)c(C)c1, CCCCN(CCCC)C1=Nc2ccccc2N/C1=C(/C#N)C(=O)OCC, CC(C)CNC(=O)C1Nc2ccc(OC(F)(F)F)cc2C2C=CCC12 (centres undefined), Cc1ccc(/C=C2/SC(=S)N(c3ccc(S(=O)(=O)Nc4nccs4)cc3)C2=O)cc1, CC(=O)NC(C)(c1ccccc1)c1nc(-c2cc(F)cc(F)c2)cs1 (centres undefined), Cc1oc2ccc(O)c(CN3CCCCC3)c2c1C(=O)Nc1cccc(C(F)(F)F)c1, Fc1ccc2c(-c3cccc(C(F)(F)F)c3)c(-c3ccccc3)ncc2c1, CCOc1ccc(S(=O)(=O)Nc2nc3ccccc3nc2-n2ccc(=NC(=O)c3cccs3)cc2)cc1
